Results published in PubChem BioAssay (Tox21).
Results filed as inconclusive are left out. Where a call stands in place of a potency, no number is given. Values without a mark were called inactive. Calls of active or inactive are those of the source. Unless noted, calls follow the shape of the dose curve; as a rule, active = well fitted curve in the direction sought with a large enough effect in the repeat runs; inconclusive = weak or mixed curves; inactive = no such curve, though single readings can be large; an effect the other way counts as inactive or inconclusive.

Legend:
[1] = qHTS assay to identify small molecule agonists of the peroxisome proliferator-activated receptor delta (PPARd) signaling pathway - cell viability counter screen (AID 743211); also: nearly all actives have a fitted effect of over 55% in size; also: potency is read from the fitted curve at half-maximal effect
Summary of the method: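 HEK293H PPARd-bla, 3000 cells/well; 5 h preincubation 37C/5% CO2; cpd in DMSO, 17 h 37C; B/G FRET substrate 2 h RT; CellTiter-Glo 30 min RT, luminescence.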

[2] = qHTS assay to identify small molecule antagonists of the peroxisome proliferator-activated receptor delta (PPARd) signaling pathway - cell viability counter screen (AID 743213); also: nearly all actives have a fitted effect of over 50% in size; also: potency is read from the fitted curve at half-maximal effect
Summary of the method: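 HEK293H cells with the PPARd UAS-bla reporter, co-treated 17 h at 37 C with compounds and L165041 (300 nM final), were lysed with CellTiter-Glo. Luminescence indicated viable cell content.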

[3] = qHTS assay to identify small molecule agonists of the farnesoid-X-receptor (FXR) signaling pathway - cell viability counter screen (AID 743218); also: nearly all actives have a fitted effect of over 45% in size; also: potency is read from the fitted curve at half-maximal effect
Summary of the method: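 Viability counter screen in the same wells: CellTiter-Glo luminescence, 30 min room-temperature incubation, measured after the beta-lactamase read. Cells were GeneBLAzer FXR-UAS-bla HEK 293T, compound-treated 16 h at 37C.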

[4] = qHTS assay to identify small molecule antagonists of the farnesoid-X-receptor (FXR) signaling pathway - cell viability counter screen (AID 743221; active = well fitted cell-killing curve with a large enough effect in the repeat runs, not every such curve was filed as active; also: nearly all actives have a fitted effect of over 50% in size; also: potency is read from the fitted curve at half-maximal effect)
Summary of the method: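 Luminescence from CellTiter-Glo measures cytotoxicity in GeneBLAzer FXR-UAS-bla HEK 293T cells. Cells were exposed to compounds with 50 uM chenodeoxycholic acid (final) for 16 h at 37 C, in wells also used for the reporter readout.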

[5] = target: Vitamin D3 receptor (Homo sapiens) (UniProt P11473); test: qHTS assay to identify small molecule agonists of the vitamin D receptor (VDR) signaling pathway (AID 743222; calls by dose curve)
Vitamin D3 receptor (Homo sapiens), sequence (P11473 whole entry, looked up): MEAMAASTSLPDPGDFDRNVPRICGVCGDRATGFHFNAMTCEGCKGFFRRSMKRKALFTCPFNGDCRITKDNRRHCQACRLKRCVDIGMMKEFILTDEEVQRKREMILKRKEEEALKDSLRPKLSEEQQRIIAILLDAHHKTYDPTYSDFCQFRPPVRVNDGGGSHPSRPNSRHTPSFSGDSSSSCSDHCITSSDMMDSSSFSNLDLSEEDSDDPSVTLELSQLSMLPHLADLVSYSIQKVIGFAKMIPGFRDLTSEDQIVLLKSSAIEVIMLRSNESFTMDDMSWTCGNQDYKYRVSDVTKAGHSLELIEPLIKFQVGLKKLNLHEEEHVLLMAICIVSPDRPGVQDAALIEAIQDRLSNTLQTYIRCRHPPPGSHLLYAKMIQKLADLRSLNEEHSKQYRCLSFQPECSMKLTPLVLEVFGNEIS
Summary of the method: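 Agonist mode, beta-lactamase reporter: fluorescence from LiveBLAzer B/G FRET substrate (2 h, room temperature) read after 16 h compound treatment at 37 C of VDR-bla cells, which were pre-incubated 4 h after seeding.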

[6] = target: Bile acid receptor (Homo sapiens) (UniProt Q96RI1); test: qHTS assay to identify small molecule antagonists of the farnesoid-X-receptor (FXR) signaling pathway (AID 743217; active = well fitted inhibition curve with a large enough effect in the signal ratio in the repeat runs, not every such curve was filed as active; the % refers to the signal ratio)
Bile acid receptor (Homo sapiens), sequence (Q96RI1 whole entry, looked up): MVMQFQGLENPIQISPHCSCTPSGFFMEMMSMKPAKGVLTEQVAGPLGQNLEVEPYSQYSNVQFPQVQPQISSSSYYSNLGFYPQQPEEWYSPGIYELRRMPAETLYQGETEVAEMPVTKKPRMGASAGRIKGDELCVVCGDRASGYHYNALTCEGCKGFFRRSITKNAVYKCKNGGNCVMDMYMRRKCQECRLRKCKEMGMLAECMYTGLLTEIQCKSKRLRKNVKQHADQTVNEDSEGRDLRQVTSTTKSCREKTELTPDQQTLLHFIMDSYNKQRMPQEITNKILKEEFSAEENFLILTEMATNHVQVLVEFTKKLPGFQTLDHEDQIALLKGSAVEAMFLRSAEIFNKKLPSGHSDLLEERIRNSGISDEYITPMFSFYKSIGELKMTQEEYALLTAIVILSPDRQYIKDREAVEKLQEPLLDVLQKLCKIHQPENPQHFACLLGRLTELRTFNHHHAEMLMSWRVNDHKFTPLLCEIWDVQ
Summary of the method: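 Antagonist mode: chenodeoxycholic acid at 50 uM final stimulates a UAS-driven beta-lactamase reporter in HEK 293T FXR-bla cells during 16 h, 37C compound exposure. Read-out is FRET substrate fluorescence after 2 h at room temperature.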

[7] = target: Bile acid receptor (Homo sapiens) (UniProt Q96RI1); test: qHTS assay to identify small molecule agonists of the farnesoid-X-receptor (FXR) signaling pathway (AID 743220; active = well fitted activation curve with a large enough effect in the signal ratio in the repeat runs, not every such curve was filed as active; the % refers to the signal ratio)
Summary of the method: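 FXR-UAS-bla HEK 293T cells carrying a UAS-driven beta-lactamase reporter were plated for 5 h at 37C/5% CO2, then exposed to DMSO-dissolved Tox21 10K compounds for 16 h at 37C. A LiveBLAzer B/G FRET substrate was loaded for 2 h at room temperature before fluorescence reading.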

[8] = target: Vitamin D3 receptor (Homo sapiens) (UniProt P11473); test: qHTS assay to identify small molecule antagonists of the vitamin D receptor (VDR) signaling pathway (AID 743223; active = well fitted inhibition curve with a large enough effect in the signal ratio in the repeat runs, not every such curve was filed as active; the % refers to the signal ratio)
Summary of the method: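 Antagonist mode uses 1alpha,25-dihydroxyvitamin D3 at 3 nM final as stimulus. VDR-bla cells receive compounds in DMSO, incubate 16 h at 37C, then a beta-lactamase FRET substrate for 2 h at room temperature before fluorescence measurement.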

[9] = target: Peroxisome proliferator-activated receptor delta (Homo sapiens) (UniProt Q03181); test: qHTS assay to identify small molecule antagonists of the peroxisome proliferator-activated receptor delta (PPARd) signaling pathway (AID 743215; active = well fitted inhibition curve with a large enough effect in the signal ratio in the repeat runs, not every such curve was filed as active; the % refers to the signal ratio;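 also: cells stimulated with agonist L165041 at 300 nM final during compound exposure; series mostly up to about 62 µM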)
Peroxisome proliferator-activated receptor delta (Homo sapiens), sequence (Q03181 whole entry, looked up): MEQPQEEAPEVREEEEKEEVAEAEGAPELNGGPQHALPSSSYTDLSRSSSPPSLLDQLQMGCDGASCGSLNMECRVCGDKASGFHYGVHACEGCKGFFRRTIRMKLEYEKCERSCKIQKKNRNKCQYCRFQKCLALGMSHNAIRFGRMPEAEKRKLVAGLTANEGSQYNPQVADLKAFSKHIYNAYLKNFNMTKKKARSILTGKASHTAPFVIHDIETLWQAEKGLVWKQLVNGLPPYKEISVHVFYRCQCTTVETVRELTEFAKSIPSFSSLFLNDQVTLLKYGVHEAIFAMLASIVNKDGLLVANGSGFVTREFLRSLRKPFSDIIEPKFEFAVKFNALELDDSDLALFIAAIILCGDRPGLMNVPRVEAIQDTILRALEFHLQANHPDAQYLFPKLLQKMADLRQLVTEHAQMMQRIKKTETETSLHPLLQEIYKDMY
Summary of the method: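 Agonist L165041 (300 nM final) added with compound to PPARd-bla HEK293H UAS-bla reporter cells; 17 h incubation at 37 C. Read-out: LiveBLAzer FRET substrate, 2 h at room temperature, fluorescence intensity.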

[10] = target: Peroxisome proliferator-activated receptor delta (Homo sapiens) (UniProt Q03181); test: qHTS assay to identify small molecule agonists of the peroxisome proliferator-activated receptor delta (PPARd) signaling pathway (AID 743212; calls by dose curve;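 also: HEK293H cells with PPARd UAS beta-lactamase reporter GeneBLAzer system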)
Summary of the method: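 Beta-lactamase reporter readout: a ratiometric FRET signal from the LiveBLAzer substrate after 2 h at room temperature. Compound exposure at 37 °C in PPARδ-bla HEK293H cells driven by an upstream activator sequence.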

Compound	Potency [1]	Potency [2]	Potency [3]	Potency [4]	outcome [5]	outcome [6]	Potency [7]	outcome [8]	Potency [9]	outcome [10]
O=C(NC(Cc1cc(=O)[nH]c2ccccc12)C(=O)O)c1ccc(Cl)cc1 (centres undefined)	inactive	inactive	inactive	inactive	inactive					
CC(=O)OCC(C)C	inactive	inactive	inactive	inactive	inactive					
CC(C)(O)c1coc(S(=O)(=O)NC(=O)Nc2c3c(cc4c2CCC4)CCC3)c1	inactive	inactive	inactive	inactive	inactive	inactive	inactive	inactive		
CCCCCCCC/C=C\CCCCCCCC(=O)OCCO	inactive	inactive	inactive						inactive	
C=C(C)C(=O)OCCC(F)(F)C(F)(F)C(F)(F)C(F)(F)C(F)(F)C(F)(F)F	inactive	inactive	inactive	inactive	inactive	inactive	inactive			
CCCCC[C@H](O)/C=C/[C@H]1[C@H](O)CC(=O)[C@@H]1C/C=C\CCCC(=O)O	inactive	inactive	inactive	inactive						
CNS(=O)(=O)c1cc(C(=O)N2CCC(CCN3C4CCC3CC(n3c(C)nc5ccccc53)C4)(c3cccc(F)c3)CC2)c(Cl)cc1F (centres undefined)	8.71 µM (active)	7.76 µM (active)	7.76 µM (active)	21.9 µM (active)						
Cc1cc(CCC(=O)OCCOCCOCCOC(=O)CCc2cc(C)c(O)c(C(C)(C)C)c2)cc(C(C)(C)C)c1O	inactive	inactive	inactive	inactive		inactive	inactive			
CC(CN(CCN(CC(C)OCCO)CC(C)OCCO)CC(C)OCCO)OCCO (centres undefined)	inactive		inactive		inactive			inactive		inactive
CCCCCC	inactive	inactive	inactive	inactive		inactive	inactive			
O=C1NC(=O)c2cccc3cccc1c23	inactive	inactive	inactive			inactive	inactive			
CN(C)CC/C=C1\c2ccccc2Sc2ccc(Cl)cc21	29.8 µM (active)	13.3 µM (active)	23.7 µM (active)		inactive				inactive	
CO[C@@H]1[C@@H](OC)[C@H](C)[C@@](O)(CC(=O)O)O[C@H]1[C@H](C)[C@H]1O[C@@]2(CC[C@@](C)([C@H]3CC[C@@](C)([C@@H]4O[C@@H]([C@H]5O[C@](C)(O)[C@H](C)C[C@@H]5C)C[C@@H]4OC4C[C@H](OC)[C@@H](OC)[C@H](C)O4)O3)O2)C[C@H](O)[C@H]1C (some centres undefined)	2.98 µM (active)	5.31 µM (active)	9.44 µM (active)				inactive			
CCCCCCOC(=O)CCCCC	inactive	inactive	inactive	inactive	inactive			inactive		
CNC1CCCN(c2c(F)cc3c(=O)c(C(=O)O)cn(C4CC4)c3c2OC)C1 (centres undefined)	inactive	inactive	inactive	inactive	inactive	inactive	inactive			
C[C@H](CS)C(=O)N1CCC[C@H]1C(=O)O	inactive	inactive	inactive	inactive						
CCN(CC)CCNC(=O)c1cc(Cl)c(N)cc1OC	inactive	inactive	inactive	inactive	inactive	inactive	inactive	inactive		
O=C(O)/C=C/c1ccc(O)c(O)c1	inactive	inactive	inactive	inactive		inactive	inactive	inactive		
CCC1CCC(CCC(=O)O)C1 (centres undefined)	inactive	inactive	inactive			inactive	inactive	inactive		

Compound	Potency [1]	Potency [2]	Potency [3]	Potency [4]	outcome [5]	outcome [6]	Potency [7]	outcome [8]	Potency [9]	outcome [10]
Nc1ccn([C@H]2CS[C@@H](CO)O2)c(=O)n1	inactive	inactive	inactive	inactive						
Oc1ccc2c(c1)Cc1ccccc1-2	inactive	inactive	inactive	inactive					inactive	
COC(OC)OC	inactive	inactive	inactive	inactive	inactive			inactive		
CNc1c2c(nn1C)CCCC2	inactive	inactive	inactive	inactive						
O[C@@H](CNC[C@H](O)[C@H]1CCc2cc(F)ccc2O1)[C@@H]1CCc2cc(F)ccc2O1	23.7 µM (active)	23.7 µM (active)	13.3 µM (active)	29.8 µM (active)			inactive			
Cc1cc(CCCOc2c(C)cc(-c3noc(C(F)(F)F)n3)cc2C)on1	inactive	inactive	inactive	inactive	inactive					
COC(=O)Nc1nc2ccc(C(=O)C3CC3)cc2[nH]1	inactive	inactive	inactive	inactive						
CC1=CC[C@@]23C[C@@H]1C(C)(C)[C@@H]2CC[C@H]3C	inactive	inactive	inactive	inactive						
CCCCCCCC/C=C/C(=O)O	inactive	inactive	inactive	inactive						
CCOC(=O)N1CCC(Nc2ccc(Cl)cc2N)CC1	inactive	inactive	inactive	inactive				inactive		
CN1CCCN(C(c2ccccc2)c2ccc(Cl)cc2)CC1 (centres undefined)	21.1 µM (active)	26.6 µM (active)	29.8 µM (active)	26.6 µM (active)			inactive			
O=P(O)(O)Oc1ccccc1	inactive	inactive	inactive	inactive		inactive	inactive			
O=C(O)c1cccc(Oc2ccccc2)c1	inactive	inactive	inactive	inactive				inactive	inactive	
CC12CC3CC(C)(C1)CC(N)(C3)C2	inactive	inactive	inactive	inactive	inactive					
O=C(O)c1cc(Cl)cc(Cl)c1O	inactive	inactive			inactive			inactive	inactive	
O=NN(CCCl)C(=O)NCCCl	inactive		inactive	inactive						inactive
CCN(CC)c1cccc(O)c1	inactive	inactive	inactive	inactive					inactive	
CC(C)CC(O)CC(C)C	inactive	inactive	inactive	inactive	inactive			inactive		
